# From the supplement of paper PMC6555819
# Tests used:
# Assay in all cases: PBM binding z-score (relative to random genomic background probes); higher = stronger binding; sequences stand for … in GC…GCGATTGACAGCGTAGAATGAAGG
# [1] = system: FXR:RXRa (NR concentration 270 nM, RXRa partner concentration 90 nM)
# Procedure, shortened: (§1)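 Antibodies against each partner of ligand-free nuclear receptor dimers (one per run) detected binding on custom Agilent 4×180K protein-binding microarrays after 1 h incubation. The double-stranded probes had 34-nt variable regions carrying direct-repeat seeds, single-nucleotide variants, half-site ablations and random human genomic background sequences. Binding z-scores, from regression-normalized fluorescence, use the random background probes as reference.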
# [2] = system: LXRa:RXRa (NR concentration 270 nM, RXRa partner concentration 90 nM)
# Procedure, shortened: as §1
# [3] = system: LXRa homodimer (NR concentration 270 nM)
# Procedure, shortened: as §1
# [4] = system: LXRb:RXRa (NR concentration 270 nM, RXRa partner concentration 90 nM)
# Procedure, shortened: as §1
# [5] = system: LXRb homodimer (NR concentration 270 nM)
# Procedure, shortened: as §1
# [6] = system: PPARa:RXRa (NR concentration 270 nM, RXRa partner concentration 90 nM)
# Procedure, shortened: as §1
# [7] = system: PPARg:RXRa (NR concentration 180 nM, RXRa partner concentration 90 nM)
# Procedure, shortened: as §1
# [8] = system: PPARg:RXRa 270nM:90nM, anti-RXR (NR concentration 270 nM, RXRa partner concentration 90 nM)
# Procedure, shortened: as §1
# [9] = system: PPARg:RXRa 30nM:10nM, anti-RXR (NR concentration 30 nM, RXRa partner concentration 10 nM)
# Procedure, shortened: as §1
# [10] = system: PPARg:RXRa 90nM:30nM, anti-RXR (NR concentration 90 nM, RXRa partner concentration 30 nM)
# Procedure, shortened: as §1
# [11] = system: PPARg:RXRa DBDmut IVT, anti-RXR (DBD mutation: RXRa K156A/R161A, NR concentration 270 nM, RXRa partner concentration 90 nM)
# Procedure, shortened: as §1
# [12] = system: PPARg:RXRa IVT, anti-PPARg (NR concentration 270 nM, RXRa partner concentration 90 nM)
# Procedure, shortened: as §1
# [13] = system: PPARg DBDmut:RXRa IVT, anti-PPARg (DBD mutation: PPARg1 K132A/R137A, NR concentration 270 nM, RXRa partner concentration 90 nM)
# Procedure, shortened: as §1
# [14] = system: PPARg DBDmut IVT, anti-PPARg (DBD mutation: PPARg1 K132A/R137A, NR concentration 270 nM)
# Procedure, shortened: as §1
# [15] = system: PPARg homodimer (NR concentration 180 nM)
# Procedure, shortened: as §1
# [16] = system: PXR:RXRa (NR concentration 270 nM, RXRa partner concentration 90 nM)
# Procedure, shortened: as §1
# [17] = system: PXR homodimer (NR concentration 270 nM)
# Procedure, shortened: as §1
# [18] = system: RARa:RXR (NR concentration 270 nM, RXRa partner concentration 90 nM)
# Procedure, shortened: as §1
# [19] = system: RARa homodimer (NR concentration 270 nM)
# Procedure, shortened: as §1
# [20] = system: RARb:RXRa (NR concentration 270 nM, RXRa partner concentration 90 nM)
# Procedure, shortened: as §1
Sequence,PBM binding z-score [1],PBM binding z-score [2],PBM binding z-score [3],PBM binding z-score [4],PBM binding z-score [5],PBM binding z-score [6],PBM binding z-score [7],PBM binding z-score [8],PBM binding z-score [9],PBM binding z-score [10],PBM binding z-score [11],PBM binding z-score [12],PBM binding z-score [13],PBM binding z-score [14],PBM binding z-score [15],PBM binding z-score [16],PBM binding z-score [17],PBM binding z-score [18],PBM binding z-score [19],PBM binding z-score [20]
TCTTGTAGATCAAAGGTTTAGAAAGCCGAAGCCT,0.668,0.408,-0.116,0.454,-0.505,1.63,3.22,5.08,4.18,5.48,1.79,1.19,0.53,0.0845,0.307,0.16,-0.198,0.358,-0.0128,-0.0359
TAGCCTAGGTCATTCAGGGGCGAGTATAGAAAGC,5.04,5.21,0.875,3.77,1.13,3.69,2.21,2.4,0.501,1.61,1.58,3.05,0.363,0.38,1.3,4.17,-0.00215,3.55,0.172,3.89
GCAGACAGGTGAACCGCAGGTAACTCAGGGTGGC,0.339,0.437,-0.44,0.125,-1.15,1.77,0.554,0.309,-0.52,0.0575,0.713,0.87,-0.564,-0.733,-0.518,0.615,-0.535,1.09,-0.768,0.901
CCTTACGGGTCACGAGGTTATATCACGACGAGCG,7.05,4.73,0.668,4.12,-0.0743,6.05,7.17,6.76,3.62,5.46,4.44,5.64,1.38,0.342,2.85,4.59,0.517,5.8,0.866,4.5
TCTGCTAGGTCAACGATGGTCTGCTAATCTGCTA,2.95,2.1,-0.371,1.35,0.041,2.92,1.92,2.64,1.66,2.11,3.96,3.88,0.46,1.25,0.811,0.995,-0.719,2,-0.907,3.83
CCTGCTAGGTCAATTGTCAGCTAAAGCAGCTCGC,2.8,2,0.111,1.6,0.259,2.77,1.83,2.46,-0.128,1.54,4.15,3.14,-0.356,-0.703,0.436,0.762,-0.49,1.34,-0.799,3.53
AGTCAAAGTTCATCTAGGTAACGGAAGATATGCT,6.87,6.02,4.37,3.7,1.73,4.86,6.85,6.48,3.55,5.62,0.826,4.12,1.91,0.45,3.26,5.42,7.16,3.87,2.15,4.94
GCTGCTAGGTCAACTGGTGGTCAGCTAAAGCTCG,4.15,3.04,-0.00351,1.99,-0.442,3.55,2.75,3.48,0.603,2.25,4.77,4.33,-0.118,-0.735,2.55,1.61,-0.644,3.34,-0.0343,4.23
CCTACTGGGCCACGATAGGTCATTGATTCAGTGA,0.91,3.95,1.66,1.74,-0.503,2.79,2.44,3.11,0.577,1.86,5.57,5.44,0.89,-0.512,1.33,1.49,0.172,2.14,0.152,2.06
ATCTCTACGTAACAAGTTCAGTGAAAGAGAGGAC,0.253,0.5,0.496,0.811,1.27,0.449,0.368,0.316,0.334,0.321,-0.487,0.36,1.13,1.51,0.708,1.56,2.01,0.741,0.878,1.46
TCTATTAGTTGCTTAGGGCAACCGAAACAGCGGA,0.577,0.582,0.0862,0.602,0.556,0.886,-0.0516,1.87,3.56,2.88,2.15,0.552,0.453,1.28,0.448,0.524,0.123,0.386,0.367,0.946
ACAGACAGGTGAGTGAGGGTAACTCAGCTGGACG,0.174,0.269,-0.243,-0.0988,-0.478,0.503,0.629,0.0987,-0.248,-0.159,0.621,0.841,-0.523,-0.675,0.225,-0.025,0.261,0.222,-0.162,0.987
TCTGCTAGGTCAACGATGGTCCGCTAATCTGCTA,2.99,2.08,-0.377,1.02,-0.262,3,2.07,2.75,1.9,2.22,4.07,4,-0.429,0.0666,0.694,0.998,-0.847,1.91,-0.449,3.91
TCTACTAGTTGATTAGGGCAACCGAAACAGCGGA,-0.0181,-0.4,-0.422,0.0832,-0.553,0.777,0.366,1.66,3.06,2.31,1.59,1.11,-0.0224,-0.068,-0.343,0.00114,-0.203,0.226,-0.458,0.694
GCTCGGAGGACTAGGTCAGAGCTTTGTCCGTAGA,-0.693,-0.505,-1.09,-0.622,-1.5,0.919,0.339,1.04,-1.04,0.269,2.42,2.73,-1.06,-1.65,-0.329,-0.496,-0.984,-0.285,-1.53,1.27
CCTTACGGGTCCCGAGGTTATAGCACGACGAGCG,0.0402,0.394,-0.262,0.124,-0.6,0.95,0.635,-0.283,-0.617,-0.745,-1.26,-0.545,-0.471,-1.66,-0.111,0.32,-0.277,0.482,0.138,0.514
CTCGAAAGGTCGGTTGAGGTGTGTATACGGATAA,1.83,1.28,-0.285,1.05,0.0615,2.13,0.162,0.619,-0.0568,0.492,-0.0512,0.529,0.177,-0.218,0.679,1.43,0.289,1.53,-0.365,2.68
AGAATGAGATTATTAAGATCAGGGAATTGCGGTC,-1.55,-0.864,-0.323,-0.702,-0.452,-0.715,0.449,-0.292,-0.0999,-0.261,-0.986,0.00075,0.944,0.0181,-0.475,-0.605,-0.339,-0.5,0.637,-0.639
CGTCGAAGGTCATAGGAGGTCAGTGAAGACAGAT,7.63,7.68,5.14,6.27,0.859,5.98,5.54,6.05,3.04,4.92,3.11,4.45,-0.37,-0.169,4.08,6.79,3.47,5.95,2.11,5.41
CGTCAAATTTCAACTAAGGTAACGTAAAGCACGC,1.08,0.429,0.483,0.87,0.711,0.628,0.633,0.149,0.303,0.502,0.435,0.656,1.41,1.4,0.372,0.319,0.588,0.981,1.04,0.603
TCTTGTAGATCAATAGAGGTTAAGGAAGTGCGCT,1.25,2.42,0.324,1.5,-0.201,2.08,0.136,1.99,3.04,2.63,1.91,0.959,0.906,0.773,0.732,2.58,0.412,1.96,0.894,1.04
TAGCCTTGGTCATTCAGGGGCCAGTATAGAAAGC,-0.269,-0.328,-0.573,0.134,-0.26,0.0582,-0.0299,-0.0721,-0.509,-0.279,-0.687,0.278,-0.367,-0.339,-0.308,0.0515,-0.437,0.596,-0.818,1.44
TCATATAGGTAGAAGGTGAAAGTCGGTGTGGTAA,1.26,1.21,0.0834,1.16,-0.0966,3.46,5.61,6.84,5.99,7.35,3.5,2.69,1.46,0.808,1.59,0.746,0.482,1.17,1.42,1.08
ATCGAAAGGTCGCCGAGGTGAGTATACACCGTTT,5.1,3.88,0.0507,3.11,0.601,5.12,3.84,4.39,1.55,2.85,0.699,2.7,1.2,0.615,1.79,3.34,0.6,4.03,0.336,4.25
ATATCTAGGTAAAGATAGTTCAGTGAATGCAAAT,0.0166,3.97,0.545,0.556,0.365,2.2,3.15,1.99,1,1.6,5.82,5.59,2.76,1.53,1.12,0.896,0.584,0.384,0.705,0.775
CCTACTGCGCCATTCAGAGGTCATTGATCATATG,3.32,4.74,7.35,4.35,1.54,3.8,0.615,1.89,0.275,0.91,0.443,1.07,0.596,0.708,2.61,4.86,2.44,4.54,1.18,3.05
CCTTACGGGTCACTCCAGGTTATACCATCGGAGT,4.89,7.62,2.1,5.35,0.431,4.44,3.61,3.66,1.11,2.42,2.28,3.61,0.661,-0.4,1.69,5,0.455,3.74,0.133,3.68
CGAACGAGGGCATAAGTTGATAGCAAATGCCGAT,0.0955,-0.0152,-0.319,0.143,-0.74,1.49,1.93,2.59,0.799,2.34,2.66,1.67,-0.0137,-0.0553,0.0801,0.19,0.226,0.129,-0.269,1.58
